The test system of assay [1] is Human papillomavirus type 1a protein E7 (residues 44-93). The assay can be described thus: small molecules binding HPV E7 44-93 – biochemical, small-molecule microarray, residues 44-93, 635 nm fluorescence, primary screen (AID 1108).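 Note: E7 fragment applied at 1 µg/mL in TBST for 1 h at 4 C; score combines spot fluorescence with its signal to noise ratio.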 The note with it: fluorescence 635 nm, higher = more signal.
Assay [2] is described as follows: hepatitis C replication reporter changes, two-sided – Huh7 cells, luciferase reporter, HCV replication inhibitor project, primary screen (AID 1109).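 Note: huh7 hepatoma cells harbouring a luciferase neomycin HCV replicon reporter; luciferase luminescence as measure of HCV replicon replication; test concentration not given here.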 The note with it: Huh7 HCV replicon luciferase reporter, 48 h; higher = more signal.
Assay [3] concerns the target Left-right determination factor 2 (Homo sapiens) (UniProt O00292). The assay can be described thus: small molecules binding LEFTY2 protein – biochemical, small-molecule microarray, 635 nm fluorescence scan, primary screen (AID 1110). The settings on record: higher = more signal.
Assay [4] addresses Calmodulin-1 (Homo sapiens) (UniProt P0DP23). Briefly: small molecules binding calmodulin-1 with EGTA – biochemical, small-molecule microarray, Cy5-labelled CALM1, profiling panel (AID 1111).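 Note: labelled calmodulin applied in Tris saline Tween buffer holding calcium plus EGTA and DTT.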 The settings on record: Cy5-CALM1 binding fluorescence, higher = more signal.
The target is the same in assay [5]. The assay can be described thus: small molecules binding Ca-loaded calmodulin-1 – biochemical, small-molecule microarray, Cy5-labelled CALM1, plus calcium, artefact control for SMM control-protein annotation, profiling panel (AID 1112).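 Note: score merges spot fluorescence with signal to noise from triplicate slides.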 The settings on record: Cy5-CALM1 binding fluorescence, higher = more signal.
Assay [6] is described as follows: probe aWnt5a binding to arrayed compounds – biochemical, biotinylated probe, 635/667 nm fluorescence, primary screen (AID 1113).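 Note: score merges 667 nm fluorescence intensity with signal-to-noise per printed feature.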 The note with it: small-molecule microarray, higher = more signal.
A short description of assay [7]: probe aShh binding to arrayed compounds – biochemical, biotinylated probe, 635/667 nm fluorescence, primary screen (AID 1114).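 Note: probe is biotin-labelled aShh protein from a stem cell growth factor screen; measures binding of labelled protein to compounds printed on the slide; score merges feature fluorescence at 667 nm with signal-to-noise.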 The settings on record: small-molecule microarray, higher = more signal.
Assay [8] can be described thus: probe aNog binding to arrayed compounds – biochemical, biotinylated probe, 635/667 nm fluorescence, primary screen (AID 1115).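 Note: probe is biotinylated aNog protein used at 0.15 µg/mL for 1 h at 4 C; z-score combines 667 nm fluorescence of each spot with its signal to noise.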 The settings on record: small-molecule microarray, higher = more signal.
In assay [9] the target is Torsin-1A-interacting protein 1 (Homo sapiens) (UniProt Q5JTV8). The assay can be described thus: compound microarray binding of lysate hLAP1 – cell lysate, small-molecule microarray, COS7 lysate, 635/667 nm fluorescence, primary screen (AID 1116). The settings on record: 635 nm fluorescence, higher = more signal.
Assay [10] concerns the target Alpha-bungarotoxin (Bungarus multicinctus) (UniProt P60615). Briefly: compounds binding labelled alpha-BTX control protein – biochemical, small-molecule microarray, Alexa647 label, 635/667 nm fluorescence, artefact control for SMM control protein annotation, profiling panel (AID 1117). The note with it: alpha-BTX-A647 binding fluorescence, higher = more signal.
In assay [11] the target is Albumin (Bos taurus) (UniProt P02769). The assay can be described thus: compounds binding labelled BSA control protein – biochemical, small-molecule microarray, Alexa647 label, 635/667 nm fluorescence, artefact control for SMM control protein annotation, profiling panel (AID 1118).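 Note: score merges 667 nm emission intensity and signal-to-noise per printed compound spot.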 The settings on record: BSA-A647 binding, fluorescence 635 nm, higher = more signal.
Assay [12] can be described thus: probe aXIP binding to arrayed compounds – biochemical, NeuroSMM set, 635/667 nm fluorescence, primary screen (AID 1119).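 Note: probe is the protein aXip251-270 applied at 1 µg/mL to compound-printed slides; binding of probe to printed compounds measured as 667 nm fluorescence plus signal to noise.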 The note with it: small-molecule microarray, higher = more signal, called active from +8 up or from −8 down.
The nature of assay [13]: probe aNOTCH3 binding on compound microarray – biochemical, small-molecule microarray, 635/667 nm fluorescence, primary screen (AID 1120).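 Note: probe is a biotin-tagged antibody raised against NOTCH3 rather than NOTCH3 protein; score merges spot fluorescence near 667 nm with spot signal to noise.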 The settings on record: higher = more signal.
Assay [14] can be described thus: probe aNOTCH2 binding on compound microarray – biochemical, small-molecule microarray, 635/667 nm fluorescence, primary screen (AID 1121).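 Note: score merges feature fluorescence read at 667 nm with its signal to noise.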 The note with it: higher = more signal.
Assay [15] deals with Carbonic anhydrase 2 (Homo sapiens) (UniProt P00918). Briefly: compounds binding carbonic anhydrase 2 – biochemical, small-molecule microarray, Alexa647-labelled CAII, profiling panel (AID 1122). The settings on record: CAII-A647 binding fluorescence, higher = more signal.
Assay [16] can be described thus: COS7 lysate on small-molecule microarray, probe aHis, 635 nm (AID 1123).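 Note: z-score combines 667nm fluorescence intensity with signal-to-noise per printed compound spot.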 The note with it: COS7 cell lysate, fluorescence, higher = more signal.
Assay [17] is described as follows: probe aLAP1 signal on lysate-treated microarray – cell lysate, small-molecule microarray, COS7 lysate, primary screen (AID 1124).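 Note: lysate comes from COS7 cells expressing LAP1 and is applied at 0.3 µg/mL; score merges spot fluorescence near 667 nm with signal-to-noise over triplicate slides.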 The settings on record: probe aLAP1, fluorescence, higher = more signal.
In assay [18] the test system is Sam68 (KHDRBS1). The assay can be described thus: compounds binding KHDRBS1 protein – biochemical, small-molecule microarray, 635 nm fluorescence, primary screen (AID 1125).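 Note: score merges 667 nm channel intensity with signal to noise over triplicate slides.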 The note with it: higher = more signal.
In assay [19] the test system is Chordin-like protein 2 (CHRDL2). Briefly: compounds binding chordin-like 2 – biochemical, small-molecule microarray, 635 nm fluorescence, primary screen (AID 1126).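 Note: printed compound slides probed with Chrdl2 protein at 4 µg/mL for 1 h at 4 C; score merges 667 nm emission intensity with signal to noise over three replicate slides.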 The settings on record: fluorescence 635 nm, higher = more signal.
The target of assay [20] is Concanavalin-A (Canavalia ensiformis) (UniProt P02866). The assay can be described thus: compounds binding concanavalin A lectin – biochemical, small-molecule microarray, Alexa647 label, 635 nm, artefact control for SMM control protein annotation, primary screen (AID 1127).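 Note: z combines 667 nm emission intensity with signal-to-noise across three replicate slides.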 The note with it: ConA-A647 binding fluorescence, higher = more signal.

Calls of active or inactive are those of the source.

Chain of Left-right determination factor 2 (Homo sapiens) (O00292 whole entry, looked up): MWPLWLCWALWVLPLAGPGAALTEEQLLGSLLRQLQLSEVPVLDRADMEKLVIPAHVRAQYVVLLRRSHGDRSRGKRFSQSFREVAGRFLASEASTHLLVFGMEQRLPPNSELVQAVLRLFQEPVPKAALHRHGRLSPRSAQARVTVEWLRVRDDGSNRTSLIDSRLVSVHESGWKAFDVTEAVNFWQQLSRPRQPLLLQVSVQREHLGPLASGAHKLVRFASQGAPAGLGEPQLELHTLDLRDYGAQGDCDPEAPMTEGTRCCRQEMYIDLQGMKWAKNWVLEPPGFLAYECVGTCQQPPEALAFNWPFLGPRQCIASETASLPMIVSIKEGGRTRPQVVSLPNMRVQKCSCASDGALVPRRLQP
Chain of Concanavalin-A (Canavalia ensiformis) (P02866 whole entry, looked up): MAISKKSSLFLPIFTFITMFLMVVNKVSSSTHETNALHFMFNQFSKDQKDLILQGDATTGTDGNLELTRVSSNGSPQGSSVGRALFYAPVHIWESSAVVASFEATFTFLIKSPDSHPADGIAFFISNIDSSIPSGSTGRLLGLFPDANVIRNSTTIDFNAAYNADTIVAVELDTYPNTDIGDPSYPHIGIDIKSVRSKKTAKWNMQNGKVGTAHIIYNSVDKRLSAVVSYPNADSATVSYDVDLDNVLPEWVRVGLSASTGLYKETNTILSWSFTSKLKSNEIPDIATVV
Chain of Albumin (Bos taurus) (P02769 whole entry, looked up): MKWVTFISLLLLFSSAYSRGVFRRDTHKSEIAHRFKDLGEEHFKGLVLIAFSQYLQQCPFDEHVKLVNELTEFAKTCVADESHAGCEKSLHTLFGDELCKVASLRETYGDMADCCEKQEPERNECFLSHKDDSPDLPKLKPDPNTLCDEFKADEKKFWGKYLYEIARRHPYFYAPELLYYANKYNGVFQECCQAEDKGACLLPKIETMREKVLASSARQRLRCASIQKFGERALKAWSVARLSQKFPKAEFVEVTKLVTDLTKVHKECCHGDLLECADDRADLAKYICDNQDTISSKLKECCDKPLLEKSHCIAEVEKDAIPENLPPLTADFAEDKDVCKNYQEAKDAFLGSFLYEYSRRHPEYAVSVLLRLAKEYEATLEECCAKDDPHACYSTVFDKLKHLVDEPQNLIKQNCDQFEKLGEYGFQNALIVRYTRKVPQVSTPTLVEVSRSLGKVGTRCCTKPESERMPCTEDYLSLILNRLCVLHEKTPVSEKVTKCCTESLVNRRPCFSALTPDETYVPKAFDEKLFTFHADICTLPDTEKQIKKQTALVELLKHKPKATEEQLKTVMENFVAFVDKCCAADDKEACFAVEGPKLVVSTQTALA
Chain of Alpha-bungarotoxin (Bungarus multicinctus) (P60615 whole entry, looked up): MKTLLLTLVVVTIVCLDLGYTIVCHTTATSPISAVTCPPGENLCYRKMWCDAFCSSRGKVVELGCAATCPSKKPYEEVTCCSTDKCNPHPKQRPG
Chain of Torsin-1A-interacting protein 1 (Homo sapiens) (Q5JTV8 whole entry, looked up): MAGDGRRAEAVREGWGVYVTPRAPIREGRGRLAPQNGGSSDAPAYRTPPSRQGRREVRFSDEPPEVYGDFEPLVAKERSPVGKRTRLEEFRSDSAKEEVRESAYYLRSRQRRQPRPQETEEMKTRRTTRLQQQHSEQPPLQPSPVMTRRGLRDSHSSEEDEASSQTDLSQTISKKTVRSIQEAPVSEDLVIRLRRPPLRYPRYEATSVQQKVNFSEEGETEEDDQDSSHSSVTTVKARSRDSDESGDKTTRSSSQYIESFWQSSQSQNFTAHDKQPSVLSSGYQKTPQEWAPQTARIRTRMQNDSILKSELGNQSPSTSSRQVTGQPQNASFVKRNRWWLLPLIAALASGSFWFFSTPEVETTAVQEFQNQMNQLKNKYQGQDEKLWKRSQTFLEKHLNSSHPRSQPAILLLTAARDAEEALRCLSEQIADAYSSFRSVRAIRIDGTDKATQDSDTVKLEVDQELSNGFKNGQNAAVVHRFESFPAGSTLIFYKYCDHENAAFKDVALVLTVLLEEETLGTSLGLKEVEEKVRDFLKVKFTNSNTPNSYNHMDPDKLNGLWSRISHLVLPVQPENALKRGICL

Regarding `COC(=O)[C@@]1(CCC(=O)OC(C)(C)C)N=C(c2ccc(OCCCO)cc2)O[C@H]1c1ccccc1CN=[N+]=[N-]`, the composite z-score in assay [1] was 0.263; in [3], -0.471; in [4] it was 0.183; in [5] it was -0.222; in assay [6], 0.0079; in assay [7] it was -0.0035. Also, the composite z-score in [8] was -0.0655; in [9] it was 0.868; in [10], 0.592; in assay [11], -0.0515; in [13] it was -0.0984; in assay [14], -0.0786. Further, the composite z-score was 0.743 in assay [15]; 1.41 in assay [16]; 0.348 in assay [17]; -0.126 in assay [18]; -0.141 in assay [19]; 0.855 in assay [20]. Also, the z-score in [2] is -2.6. In addition, the composite Z-score in [12] was 0.69 (inactive).
Turning to `C#CCN([C@H](/C=C/C1CC1)[C@@H](O)Cc1ccccc1)[C@@H](Cc1ccccc1)C(=O)OC`, the composite z-score in [1] was -0.197; in assay [3] it was 0.0052; in assay [4], -0.752; in [5] it was -0.861; in assay [6], -0.124; in assay [7], 0.0639. Also, the composite z-score in [8] was -0.33; in [9] it was -0.188; in [10], -0.0484; in assay [11], -0.578; in [13] it was 0.15; in assay [14], -0.164. Also, the composite z-score in assay [15] is -0.179; in assay [16], -0.485; in assay [17], -0.454; in [18], 0.0511; in assay [19], 0.686; in assay [20] it was -0.249. The z-score in [2] is -2.64. Moreover, the composite Z-score in assay [12] is -0.232 (inactive).
Consider `C=CCNC(=O)[C@@H]1[C@H]2C(=O)O[C@H](c3ccccc3)[C@H](c3ccccc3)N2[C@H](c2ccccc2OCCO)[C@@]12C(=O)N(C(=O)OCCOC)c1ccc(C#CCCO)cc12`, for which the composite z-score in assay [1] is 1.34; in assay [3] it was 0.0333; in assay [4] it was 1.66; in assay [5], 0.428; in assay [6] it was -0.006; in assay [7] it was 0.131. For the same compound, the composite z-score in assay [8] is -0.305; in assay [9], 0.87; in [10], 0.274; in assay [11], 0.538; in [13], 0.0807; in assay [14] it was -0.112. Besides, the composite z-score came to 0.64 in assay [15]; 0.797 in assay [16]; 0.77 in assay [17]; 1.29 in assay [18]; 0.0117 in assay [19]; 0.953 in assay [20]. In [2], the z-score is -1.82. Further, the composite Z-score in [12] is -0.0086 (inactive).
Consider `CN1C(=O)C2C(C1=O)C1C=C(c3ccc(CO)cc3)C2C(c2cccs2)N1C` (stereo not given), for which the composite z-score was 0.104 in assay [1]; -0.112 in assay [3]; 1.47 in assay [4]; 0.312 in [5]; -0.1 in [6]; -0.0553 in [7]. In addition, the composite z-score in assay [8] is -0.12; in assay [9], 2.17; in [10] it was 1.86; in assay [11], 0.935; in assay [13] it was -0.0044; in [14], -0.146. In addition, the composite z-score is 0.76 in [15]; 0.784 in [16]; 1.08 in assay [17]; 0.47 in assay [18]; -0.125 in assay [19]; 1.18 in assay [20]. For the same compound, the z-score in assay [2] worked out at 0.706. In addition, in assay [12], the composite Z-score was 0.891 (inactive).
Turning to `CN1C(=O)[C@]2(CCC(=O)OC(C)(C)C)N=C(c3ccc(OCCCO)cc3)O[C@@H]2c2ccccc21`, the composite z-score was 1.45 in assay [1]; -0.0515 in assay [3]; 0.147 in assay [4]; -0.0006 in [5]; 0.0279 in assay [6]; 0.275 in assay [7]. In addition, the composite z-score in assay [8] was 0.346; in assay [9], 0.973; in assay [10], 1.14; in [11], 0.272; in [13] it was -0.117; in [14], -0.12. The composite z-score in assay [15] was 0.709; in assay [16], 2.69; in assay [17] it was -0.313; in assay [18], 1.28; in assay [19], 0.149; in [20], 1.12. In assay [2], this compound had a z-score of -2.88. The composite Z-score in assay [12] is 0.0786 (inactive).
Consider `C=CCC(OC(C)=O)[C@@H]1[C@@H](N(Cc2ccc(-c3cccc(C(F)(F)F)c3)o2)C(=O)c2cccc3ccccc23)c2cc(OCCCO)ccc2N1C(=O)c1ccc2ccccc2c1` (stereo not given in full), for which the composite z-score in assay [1] was -0.423; in assay [3], -0.382; in [4] it was -0.34; in assay [5], 0.17; in assay [6] it was -0.108; in [7] it was -0.0709. The composite z-score in assay [8] is 0.0649; in [9], 0.49; in assay [10] it was 0.108; in assay [11], -0.119; in assay [13], 0.147; in [14], -0.12. The composite z-score in [15] was 0.0138; in assay [16], 0.289; in assay [17], -0.278; in assay [18], -0.351; in assay [19] it was 0.31; in assay [20] it was -0.0957. The z-score in assay [2] stood at 0.0329. In addition, the composite Z-score in [12] was 0.115 (inactive).

The values above are taken from PubChem BioAssay.
